Experimental data as given in ChEMBL document CHEMBL1157539, “Thousands of chemical starting points for antimalarial lead identification” (Nature, 2010).

Experiments:
Assay type in all cases: functional
Plasmodium falciparum [1] = assay: GSK_TCMDC: Inhibition of Plasmodium falciparum 3D7 in whole red blood cells, using parasite LDH activity as an index of growth. Test compounds present at 2uM
Plasmodium falciparum [2] = assay: GSK_TCMDC: Inhibition of Plasmodium falciparum Dd2 in whole red blood cells, using parasite LDH activity as an index of growth. Test compounds present at 2uM
HepG2 = assay: GSK_TCMDC: Percent inhibition of human HepG2 cell line. Test compounds present at 10uM.

SMILES	Inhibition (Plasmodium falciparum [1]) [%]	Inhibition (Plasmodium falciparum [2]) [%]	Inhibition (HepG2) [%]
Cc1cc(-c2nc3ccc(CN4CCN(C)CC4)cc3[nH]2)nn1Cc1cc(Cl)ccc1OCc1ccccc1.Cl	100	52	3
CCS[C@@H]1O[C@H](COC(=O)c2ccccc2)[C@H](OC(=O)c2ccccc2)[C@H](OC(=O)c2ccccc2)[C@H]1OC(=O)c1ccccc1	98	52	4
CCc1c(CCNCCCCCCNCCc2ccc(Br)cc2)ccc(OC)c1OC.Cl	99	14	100
CCc1cc2c(O)c([N+](=O)[O-])c(=O)oc2cc1OCCCCCOc1cc2oc(=O)c([N+](=O)[O-])c(O)c2cc1CC	99	0	11
COc1cc(Cc2cnc(N)nc2N)ccc1OCC(=O)Nc1ccc(C)cc1	95	18	10
CCNc1cc(C(=O)N[C@@H](Cc2ccccc2)[C@H](O)CNCc2cccc(OC)c2)c(OC)c(N2CCCCS2(=O)=O)c1	97	96	11
O=C(Nc1ccc(N2CCCN(Cc3cccc(F)c3)CC2)cc1)c1cccs1.O=C(O)C(F)(F)F	96	96	2
CC(=O)Nc1ccc2[nH]cc(C3CCN(CCC4CCN(C(=O)/C=C/c5ccc(Cl)c(Cl)c5)CC4)CC3)c2c1	95	7	13
CN1CCc2ccc(NC(=O)Nc3ccc(-c4ccccc4)cc3)cc2C1	90	45	24
COc1cc2nc(N3CCC(CNC(=O)c4ccc(C(C)=O)cc4)CC3)nc(N)c2cc1OC.O=C(O)C(F)(F)F	96	15	10
O=S(=O)(Nc1cccc(CCN2CCC(N3CCCCC3)CC2)c1)c1cccc(C(F)(F)F)c1	100	13	25
Cc1nc2c(=O)sc3ccccc3c2n1Cc1ccccc1	95	26	0
O=C(/C=C/c1ccc(Cl)c(Cl)c1)NCCCCCCN1CCCN(C(=O)Nc2cc(Cl)cc(Cl)c2)CC1	98	2	26
COc1ccc(OCC(=O)Nc2nc(-c3ccc(OC)cc3)c(C)s2)cc1	100	87	0
CN1CCC(N(Cc2ccc(-c3ccc(C(F)(F)F)cc3)cc2)C(=O)Cn2cc(Cc3cnn(C)c3)c(=O)nc2SCc2cccc(F)c2F)CC1.O=C(O)C(O)C(O)C(=O)O	88	91	68
Cc1nc(-c2ccc3c(c2)CCN(CCC2CCC(NC(=O)c4cc5cccc(Cl)c5[nH]4)CC2)CC3)no1.Cl (stereo not given)	100	46	36
COc1ccc2nccc([C@@H](O)CN3CCC(NCc4cc5ccccc5[nH]4)CC3)c2c1.CS(=O)(=O)O	92	41	75
CC(CN1CCN(C)CC1)C(=O)Nc1cccc(-c2cccc(-c3nc4ccccc4[nH]3)c2)c1 (stereo not given)	88	19	23
O=C(c1cc(C(=O)NC2CCCCC2)c(=O)n(C2CCCCC2)c1)c1cc(F)ccc1O	99	98	22
CC1(C)Cc2c([nH]c3ccccc23)C(CCCCCCCCC2=NC(C)(C)Cc3c2[nH]c2ccccc32)=N1.Cl	99	88	100
CCn1c(-c2nonc2N)nc2cnc(Oc3cccc(NC(=O)c4ccc(OCCN(C(C)C)C(C)C)cc4)c3)cc21	97	10	63
CCc1cn2c3c(cc(C(=O)N[C@@H](Cc4ccccc4)[C@H](O)CNC4CCCCC4)cc13)N(C)S(=O)(=O)C2.O=CO	99	99	20
C(=N\Nc1nccc2sc(-c3ccccc3)cc12)/c1cccnc1	97	10	0
CCc1cn2c3c(cc(C(=O)N[C@@H](Cc4cc(F)cc(F)c4)[C@H](O)CNC4CCCCC4)cc13)N(C)S(=O)(=O)CC2.O=CO	100	99	9
Cc1cccc2nc(-c3cccc(-c4cccc(C(=O)NCCN5CCCC5)c4)c3)[nH]c12	100	75	21
CC(=O)Nc1ccc(OCCN(Cc2ccccc2C(F)(F)F)c2ccc(C#N)c(C(F)(F)F)c2)cc1	100	81	8
COc1c(CCNCCCCNCCc2cc(Cl)c3ccccc3c2OC)cc(Cl)c2ccccc12.CS(=O)(=O)O	99	100	99
COc1cccc(OC2CCN(C(=O)c3cc(C(C)(C)C)nn3Cc3ccccc3)CC2)c1	100	98	3
COc1cccc(C2CCN(CCN3CCC(NC(=O)c4ccc(-c5ccc(Cl)cc5)cc4)CC3)CC2)c1	93	42	31
COc1cccc2c(N/N=C/c3ccccc3[N+](=O)[O-])cc(C)nc12	99	32	0
